Reference: PubChem BioAssay (NCATS)
Results filed as inconclusive are left out. The source made the active and inactive calls. Unless noted, the call rests on the fitted dose curve; in most records, active means well fitted curve in the direction sought with a large enough effect; inconclusive means small, poorly fitted or top-dose-only effect, or another doubt; inactive means no such curve, though single readings can be large; an effect the other way counts as inactive or inconclusive.

What was measured:
[1] = qHTS assay for small molecule antagonists of peroxisome proliferator-activated receptor delta signaling (AID 588535); settings: HEK293T PPARd-UAS-bla, beta-lactamase FRET ratio, 18 h; 460 nm channel;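 further: cells co-treated with a PPAR-delta agonist as stimulator during compound exposure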
Outline: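 Antagonist-mode qHTS using GeneBLAzer PPAR-delta-UAS-bla HEK293T cells; compound exposure 18 hrs at 37 C over a titration. Ratiometric CCF4 fluorescence at 460/530 nm; concentration-response points fitted to the Hill equation.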

[2] = target: Peroxisome proliferator-activated receptor gamma (Homo sapiens) (UniProt P37231); experiment: qHTS assay for small molecule antagonists of peroxisome proliferator-activated receptor gamma signaling (AID 588537; active means well fitted inhibition curve with a large enough effect in the signal ratio, with a control signal flat, not every such curve was filed as active; the % refers to the signal ratio;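 further: reporter cells co-stimulated with 50 nM rosiglitazone agonist during compound treatment; % of control where 0% means no effect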); settings: HEK293 PPARg-UAS-bla, beta-lactamase ratio, antagonist mode; series mostly up to 76.8 µM
Outline: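 Cell-based beta-lactamase assay; GW9662 served as the antagonist control. Stimulation used rosiglitazone, final 50 nM, 16 h, 37 C.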

[3] = target: Thyroid hormone receptor beta (Homo sapiens) (UniProt P10828); experiment: qHTS assay for small molecule agonists of thyroid hormone receptor beta signaling (AID 588545; calls by dose curve;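 further: 0% = DMSO only and 100% = 10 nM T3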); settings: TR-UAS-bla GripTite HEK 293, beta-lactamase ratio, agonist mode, 18 h; series mostly up to 76.7 µM
Outline: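 Stimulation of a TR-driven beta-lactamase reporter was quantified in GripTite HEK 293 cells. Compound series ran for 18 hrs; curves were normalized to T3 and DMSO controls and fitted to yield EC50.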

[4] = qHTS assay for small molecule antagonists of retinoid X receptor alpha signaling (AID 588546; active means well fitted inhibition curve with a large enough effect in the signal ratio, with a control signal flat, not every such curve was filed as active; the % refers to the signal ratio;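 further: cells stimulated with 9-cis-retinoic acid as agonist; on the % scale 0 is the no-effect control and ±100 the full control effect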); settings: HEK293T RXRa-UAS-bla, beta-lactamase ratio, antagonist mode; measured here: W530 green channel, cytotoxicity proxy
Outline: (§1)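 Beta-lactamase reporter inhibition, read as CCF4 fluorescence ratio (ex 405, em 460/530 nm) after 2 h at RT. HEK293T UAS-bla cells, 2500/well, were stimulated with 9-cis-RA at 500 or 100 nM final alongside test compound for 18 h at 37 C.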

[5] = target: Retinoic acid receptor RXR-alpha (Homo sapiens) (UniProt P19793); experiment: as above; settings: HEK293T RXRa-UAS-bla, beta-lactamase ratio, antagonist mode
Outline: as §1

[6] = target: Thyroid hormone receptor beta (Homo sapiens) (UniProt P10828); experiment: qHTS assay for small molecule antagonists of thyroid hormone receptor beta signaling (AID 588547; active means well fitted inhibition curve with a large enough effect in the signal ratio, with a control signal flat, not every such curve was filed as active; the % refers to the signal ratio;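 further: cells stimulated with 0.4 nM T3 agonist during compound exposure; on the % scale 0 is the no-effect control and ±100 the full control effect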); settings: TR-UAS-bla HEK293, beta-lactamase ratio, antagonist mode, 18 h
Outline: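 Inhibition of T3-driven (0.4nM final) beta-lactamase reporter activity was measured over 0.59 nM to 92 uM compound after 18 h at 37 C. The cells were GripTite HEK293 TR-UAS-bla in charcoal/dextran-stripped serum, with CCF4 ratio read-out and IC50 from Hill fits.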

[7] = qHTS assay for small molecule activators of the p53 signaling pathway (AID 651743; active means well fitted activation curve with a large enough effect in the signal ratio, not every such curve was filed as active; the % refers to the signal ratio; further: % of control where 0% means no effect); settings: HCT-116 p53RE-bla, beta-lactamase FRET ratio, 16 h; activation: stronger effect = higher value
Outline: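 A beta-lactamase reporter under p53 response element control, stably carried by HCT-116 cells, reported pathway activation. Test compounds were applied for 16 hours at 37 C, and fluorescence was measured 2 hours after adding the B/G FRET substrate.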

[8] = qHTS assay for environmental chemicals that activate the Aryl hydrocarbon Receptor (AhR) signaling pathway (AID 651777); settings: 1A2-DRE human hepatoma cells, luciferase, 24 h; activation: stronger effect = higher value; further: % of control where 0% means no effect; nearly all actives have a fitted effect of over 15% in size
Outline: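 Stable CYP1A2 promoter/DRE-luciferase human hepatoma line treated 24 hr; One-Glo luminescence, 30 min RT.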

[9] = target: Peroxisome proliferator-activated receptor alpha (Homo sapiens) (UniProt Q07869); experiment: qHTS assay for small molecule agonists of the peroxisome proliferator-activated receptor alpha (PPARalpha) signaling pathway (AID 651778); settings: PathHunter PPARalpha complementation, chemiluminescence, 6 h; max response: stronger effect = higher value; further: potency means the concentration at half of the fitted maximal effect; on max response: % of control where 0% means no effect
Outline: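 Chemiluminescence from complemented enzyme reported PPARalpha activation in cells after 6 hr of compound treatment at 37 C. The detection reagent was incubated for 60 min at room temperature, and compounds were scored as agonists.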

[10] = qHTS assay for small molecule agonists of the antioxidant response element (ARE) signaling pathway measured by Nrf2-dependant transcriptional activity (AID 720636; active means well fitted curve in the direction sought with a large enough effect in the repeat runs; an effect the other way counts as inactive or inconclusive;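 further: HepG2 cells with an ARE-driven luciferase reporter; % of control where 0% means no effect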); settings: ARE-luc HepG2, Nrf2 luciferase reporter, 16 h; series mostly up to 92.4 µM
Outline: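 Reporter gene assay, HepG2 ARE-luc: 16 hr compound, 37 C, 5% CO2; read-out luciferase luminescence.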

[11] = qHTS assay for cell viability of HEK293 cells (AID 743288); settings: ATP luminescence (CellTiter-Glo), 18 h; max response: stronger effect = lower value; further: on the % scale 0 is the no-effect control and ±100 the full control effect; nearly all actives have a fitted effect of over 50% in size
Outline: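 Steps: plate 2,000 parental HEK293 cells per well; incubate ≥5 h, 37 C; add compounds in DMSO; incubate 18 h, 37 C; add CellTiter-Glo; wait 30 min at room temperature; read luminescence.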

[12] = qHTS assay for cell viability of the p53RE-bla HCT-116 cell line (AID 743292); settings: p53RE-bla HCT-116 viability, ATP luminescence, 16 h; series mostly up to 95 µM; further: on the % scale 0 is the no-effect control and ±100 the full control effect; nearly all actives have a fitted effect of over 55% in size
Outline: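 Readout: CellTiter-Glo luminescence after 30 min RT. Treatment: compounds in DMSO, 16 h, 37 C. Cells: CellSensor p53RE-bla HCT-116, 4,000/well, preincubated 5 h.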

[13] = target: Nuclear receptor subfamily 1 group I member 2 (Rattus norvegicus) (UniProt Q9R1A7); experiment: qHTS assay for small molecule activators of the rat pregnane X receptor (rPXR) signaling pathway (AID 651751; call rule not given here; further: 0% is about no effect); settings: rPXR reporter cells, luciferase (One-Glo), 24 h
[14] = qHTS assay for small molecule activators of the human pregnane X receptor (PXR) signaling pathway (AID 720659; call rule not given here; further: 0% is about no effect); settings: DPX-2 HepG2 CYP3A4-luciferase, 24 h; series mostly up to 92.3 µM
[15] = target: Peroxisome proliferator-activated receptor gamma (Homo sapiens) (UniProt P37231); experiment: qHTS assay for small molecule agonists of peroxisome proliferator-activated receptor gamma signaling (AID 588536; active means well fitted curve in the direction sought with a large enough effect in the signal ratio, with a control signal flat, not every such curve was filed as active; the % refers to the signal ratio;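 further: 0% = DMSO basal wells and 100% = rosiglitazone at 2 µM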); settings: HEK293 PPARg-UAS-bla, beta-lactamase ratio, 16 h, percent of rosiglitazone response, DMSO as zero; series mostly up to 76.7 µM
Outline: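 Using GeneBLAzer HEK293 cells, response was quantified by CCF4 fluorescence and normalized between basal DMSO (0%) and rosiglitazone 2 uM (100%); curves yielded half-maximal stimulation concentration and efficacy.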

[16] = qHTS assay for small molecule agonists of retinoid X receptor alpha signaling (AID 588544; calls by dose curve;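 on activation: 0% = DMSO basal wells and 100% = reference agonist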); settings: HEK293T RXRa-UAS-bla, beta-lactamase reporter, 18 h; 530 nm emission
[17] = target: Retinoic acid receptor RXR-alpha (Homo sapiens) (UniProt P19793); experiment: as above; settings: HEK293T RXRa-UAS-bla, beta-lactamase reporter, 18 h; series mostly up to 76.7 µM
[18] = qHTS assay for small molecule agonists of the antioxidant response element (ARE) signaling pathway measured by Nrf2-dependant transcriptional activity - cell viability counter screen (AID 720653; active means well fitted curve in the direction sought with a large enough effect in the repeat runs; an effect the other way counts as inactive or inconclusive; further: on the % scale 0 is the no-effect control and ±100 the full control effect); settings: ARE-bla HepG2 viability, CellTiter-Glo ATP luminescence, 16 h; max response: stronger effect = lower value
Outline: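 Cytotoxicity counter screen: intracellular ATP quantified by CellTiter-Glo luminescence in the same ARE-bla HepG2 plates, after 16 h compound exposure and a 2 h beta-lactamase substrate step.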

[19] = qHTS assay for small molecule activators of the nuclear factor-kappa B (NF-kB) signaling pathway (AID 651749; active means well fitted activation curve with a large enough effect in the signal ratio; the % refers to the signal ratio; further: % of control where 0% means no effect); settings: NF-kB-bla ME-180 cells, beta-lactamase FRET ratio, 16 h; activation: stronger effect = higher value
Outline: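 FRET-based beta-lactamase detection in ME-180 cells reports NF-kB response-element-driven transcription following overnight (16 hr) compound treatment.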

[20] = target: Glucocorticoid receptor (Homo sapiens) (UniProt P04150); experiment: qHTS assay for small molecule agonists of glucocorticoid receptor signaling (AID 588532; active means well fitted curve in the direction sought with a large enough effect in the signal ratio, with a control signal flat; the % refers to the signal ratio;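 further: 100% = dexamethasone at 0.1 µM and 0% = DMSO only wells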); settings: HeLa MMTV-bla, beta-lactamase ratio, agonist, 18 h; stronger effect = higher value; percent of dexamethasone control, DMSO zero
Outline: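 Agonist-mode qHTS: GRE-driven beta-lactamase in HeLa cells exposed 18 h to titrated compounds (up to 92 uM), then CCF4 ratio read after 2 h at RT; Hill-fitted EC50, efficacy relative to 0.1 uM dexamethasone.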

Sequence of Nuclear receptor subfamily 1 group I member 2 (Rattus norvegicus) (Q9R1A7 whole entry, looked up): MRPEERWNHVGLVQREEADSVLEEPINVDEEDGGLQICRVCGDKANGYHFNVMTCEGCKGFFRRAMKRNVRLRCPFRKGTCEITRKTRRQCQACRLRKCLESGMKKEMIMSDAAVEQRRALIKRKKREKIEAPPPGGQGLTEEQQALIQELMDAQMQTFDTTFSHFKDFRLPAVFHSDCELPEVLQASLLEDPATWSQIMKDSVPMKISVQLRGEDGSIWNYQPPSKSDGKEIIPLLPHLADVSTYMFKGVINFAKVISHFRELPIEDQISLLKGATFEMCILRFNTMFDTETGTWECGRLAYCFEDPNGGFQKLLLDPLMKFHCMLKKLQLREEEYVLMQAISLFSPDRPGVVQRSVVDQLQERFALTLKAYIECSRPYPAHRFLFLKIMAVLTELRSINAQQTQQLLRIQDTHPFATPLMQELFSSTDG
Sequence of Thyroid hormone receptor beta (Homo sapiens) (P10828 whole entry, looked up): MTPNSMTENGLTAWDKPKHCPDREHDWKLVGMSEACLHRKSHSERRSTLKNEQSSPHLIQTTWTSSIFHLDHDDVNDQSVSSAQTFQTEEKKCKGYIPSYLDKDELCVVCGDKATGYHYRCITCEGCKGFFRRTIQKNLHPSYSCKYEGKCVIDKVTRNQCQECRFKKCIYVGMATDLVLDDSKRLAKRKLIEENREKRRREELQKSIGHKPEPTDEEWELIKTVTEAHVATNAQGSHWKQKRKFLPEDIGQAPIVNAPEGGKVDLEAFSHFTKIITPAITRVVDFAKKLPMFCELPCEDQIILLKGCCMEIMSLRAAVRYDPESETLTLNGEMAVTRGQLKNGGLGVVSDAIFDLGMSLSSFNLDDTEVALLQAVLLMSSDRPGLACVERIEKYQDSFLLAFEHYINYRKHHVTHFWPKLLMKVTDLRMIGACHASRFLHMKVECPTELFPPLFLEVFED
Sequence of Retinoic acid receptor RXR-alpha (Homo sapiens) (P19793 whole entry, looked up): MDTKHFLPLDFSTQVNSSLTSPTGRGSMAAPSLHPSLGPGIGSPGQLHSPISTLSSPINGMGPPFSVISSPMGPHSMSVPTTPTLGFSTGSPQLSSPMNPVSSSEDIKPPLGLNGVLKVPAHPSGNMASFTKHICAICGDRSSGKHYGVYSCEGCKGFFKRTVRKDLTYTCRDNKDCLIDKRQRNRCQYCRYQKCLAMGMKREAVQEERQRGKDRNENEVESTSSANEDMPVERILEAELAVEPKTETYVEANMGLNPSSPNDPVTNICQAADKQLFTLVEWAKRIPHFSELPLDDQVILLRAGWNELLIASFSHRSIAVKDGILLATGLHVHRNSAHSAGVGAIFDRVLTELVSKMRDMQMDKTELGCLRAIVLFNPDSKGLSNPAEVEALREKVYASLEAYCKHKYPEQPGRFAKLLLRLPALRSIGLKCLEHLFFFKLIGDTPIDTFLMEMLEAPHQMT
Sequence of Peroxisome proliferator-activated receptor alpha (Homo sapiens) (Q07869 whole entry, looked up): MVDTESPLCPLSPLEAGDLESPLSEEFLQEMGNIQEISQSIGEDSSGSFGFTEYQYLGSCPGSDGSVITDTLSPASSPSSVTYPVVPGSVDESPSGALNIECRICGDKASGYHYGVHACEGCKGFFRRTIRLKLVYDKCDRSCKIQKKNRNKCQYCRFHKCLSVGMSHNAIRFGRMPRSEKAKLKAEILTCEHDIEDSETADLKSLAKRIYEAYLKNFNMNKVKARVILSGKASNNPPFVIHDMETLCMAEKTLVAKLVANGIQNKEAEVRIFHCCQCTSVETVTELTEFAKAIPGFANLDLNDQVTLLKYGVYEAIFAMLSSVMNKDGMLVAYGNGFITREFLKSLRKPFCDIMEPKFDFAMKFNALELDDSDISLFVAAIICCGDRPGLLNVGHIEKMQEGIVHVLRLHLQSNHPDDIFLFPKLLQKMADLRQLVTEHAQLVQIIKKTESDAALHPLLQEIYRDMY
Sequence of Peroxisome proliferator-activated receptor gamma (Homo sapiens) (P37231 whole entry, looked up): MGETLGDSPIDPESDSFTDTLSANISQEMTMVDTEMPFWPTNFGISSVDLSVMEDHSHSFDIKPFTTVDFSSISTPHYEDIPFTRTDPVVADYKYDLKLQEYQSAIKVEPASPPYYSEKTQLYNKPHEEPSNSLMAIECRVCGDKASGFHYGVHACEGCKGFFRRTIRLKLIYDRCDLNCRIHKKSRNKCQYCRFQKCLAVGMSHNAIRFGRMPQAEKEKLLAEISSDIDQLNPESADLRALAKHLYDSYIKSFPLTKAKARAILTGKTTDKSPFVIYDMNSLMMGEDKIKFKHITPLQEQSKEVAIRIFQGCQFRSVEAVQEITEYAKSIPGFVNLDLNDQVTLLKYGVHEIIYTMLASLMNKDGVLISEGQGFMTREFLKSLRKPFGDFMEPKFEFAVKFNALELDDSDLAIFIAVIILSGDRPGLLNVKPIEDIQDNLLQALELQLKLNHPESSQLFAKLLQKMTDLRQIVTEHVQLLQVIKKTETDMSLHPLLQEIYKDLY
Sequence of Glucocorticoid receptor (Homo sapiens) (P04150 whole entry, looked up): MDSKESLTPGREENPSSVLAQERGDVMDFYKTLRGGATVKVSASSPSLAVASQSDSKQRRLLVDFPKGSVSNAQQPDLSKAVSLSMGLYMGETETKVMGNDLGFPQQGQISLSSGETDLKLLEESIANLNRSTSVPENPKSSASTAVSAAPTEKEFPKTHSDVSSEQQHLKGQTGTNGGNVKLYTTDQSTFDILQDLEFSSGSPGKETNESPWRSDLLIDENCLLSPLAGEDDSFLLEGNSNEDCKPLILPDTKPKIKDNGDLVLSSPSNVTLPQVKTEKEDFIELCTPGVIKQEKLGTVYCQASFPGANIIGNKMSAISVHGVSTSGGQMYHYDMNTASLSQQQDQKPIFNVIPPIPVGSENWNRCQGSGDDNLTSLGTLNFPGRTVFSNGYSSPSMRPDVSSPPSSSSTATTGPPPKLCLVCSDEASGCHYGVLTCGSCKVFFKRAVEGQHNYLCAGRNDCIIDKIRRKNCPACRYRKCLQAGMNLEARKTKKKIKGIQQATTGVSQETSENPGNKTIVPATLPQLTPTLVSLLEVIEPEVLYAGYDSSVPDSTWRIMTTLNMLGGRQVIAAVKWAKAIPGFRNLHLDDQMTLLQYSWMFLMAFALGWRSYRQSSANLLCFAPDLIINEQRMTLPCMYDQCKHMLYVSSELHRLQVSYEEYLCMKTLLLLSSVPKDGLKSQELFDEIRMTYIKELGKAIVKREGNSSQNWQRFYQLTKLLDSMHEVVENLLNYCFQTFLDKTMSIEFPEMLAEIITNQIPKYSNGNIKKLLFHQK

C=C(C)C(=O)OCCN(C)C
inactive: Potency [2] | Potency [3] | max response [5] 6.15% | activity change % (negative = inhibition) [6] 5.49% | activation [7] -0.52% | activation [8] 0.477% | max response [9] -0.281% | Potency [10] | max response [11] -8.88% | Potency [12] | max response [13] 5.37% | outcome [14]
0.555%: max response [4]
-44.3%: max response [1]

CCCCCCCCCCCCCCCC
-21.5%: max response [4]
0.581%: max response [16]
inactive: outcome [15] | Potency [2] | Potency [17] | Potency [3] | activity change % (negative = inhibition) [6] -0.344% | activation [7] -5.95% | activation [8] 0.0152% | max response [9] 0.236% | Potency [10] | max response [18] -4.36% | max response [11] -2.82% | max response [13] 1.98% | outcome [14]
55.6%: max response [1]

CCCCCCCCCCCCCCCCCC#N
-14.7%: max response [16]
-8.8%: max response [4]
inactive: outcome [15] | Potency [2] | Potency [17] | Potency [3] | max response [5] -4.3% | activity change % (negative = inhibition) [6] 11.1% | activation [7] -6.64% | activation [19] -1.03% | activation [8] 2.76% | max response [9] 3.6% | max response [11] -12.8% | Potency [12] | max response [13] 2.15% | outcome [14]
1.68%: max response [1]

CCCCC/C=C\C/C=C\CCCCCCCC(=O)OC
-7.14%: max response [16]
10.1%: max response [1]
inactive: outcome [15] | Potency [2] | Potency [17] | Potency [3] | max response [5] -5.56% | activity change % (negative = inhibition) [6] -14.4% | activation [19] -0.453% | activation [8] 1.77% | max response [9] -0.289% | Potency [10] | max response [18] -4.45% | max response [11] -12.5% | Potency [12] | max response [13] -0.654% | outcome [14]
7.06%: max response [4]

CCCCCCc1ccc(N)cc1
inactive: activation [20] -7.39% | outcome [15] | Potency [2] | Potency [3] | activity change % (negative = inhibition) [6] 1.93% | activation [7] 0.412% | activation [19] 0.791% | activation [8] 2.42% | max response [9] 0.597% | Potency [10] | max response [18] -14.6% | max response [11] -16% | Potency [12] | max response [13] -2.28% | outcome [14]
65.6%: max response [1]
-5.49%: max response [4]

BrC1CCC(Br)C(Br)CCC(Br)C(Br)CCC1Br (stereo not given)
-2.96%: max response [4]
0.976%: max response [16]
11.4%: max response [1]
inactive: activation [20] -5.02% | outcome [15] | Potency [2] | Potency [17] | Potency [3] | max response [5] -24.4% | activity change % (negative = inhibition) [6] 9.02% | activation [7] -4.94% | activation [19] 1.45% | activation [8] 1.8% | max response [9] -0.0514% | Potency [10] | max response [11] -7.59% | Potency [12] | max response [13] 0.315% | outcome [14]

O=C1NC(=O)C(Cc2ccc(OCCN3COc4ccccc4C3=O)cc2)S1 (stereo not given)
inactive: activation [20] 5.15% | Potency [3] | max response [5] -11.1% | activation [7] 0.726% | activation [19] 0.424% | activation [8] 13.4% | max response [18] -6.38% | max response [11] -10.2% | Potency [12] | max response [13] 1.08%
33.2%: max response [4]
active: Potency [9] 17.8 µM

COC(=O)C(C)Oc1ccc(Oc2ncc(C(F)(F)F)cc2Cl)cc1 (stereo not given)
-16.8%: max response [1]
inactive: Potency [2] | Potency [3] | max response [5] -74.4% | activation [7] -4.64% | activation [8] 0.251% | max response [9] 0.508% | Potency [10] | max response [18] -10.2% | max response [11] -21.9% | max response [13] -3.2% | outcome [14]
5.42%: max response [4]

CCOc1ccc(NC(=O)OC(C)C)cc1OCC
-3.73%: max response [4]
inactive: activation [20] -6.81% | outcome [15] | Potency [2] | Potency [3] | max response [5] -21.6% | activity change % (negative = inhibition) [6] -11% | activation [7] -0.775% | activation [19] -0.916% | activation [8] 2.6% | max response [9] 2.76% | Potency [10] | max response [18] -3.59% | max response [11] -5.68% | Potency [12] | max response [13] 10.3%
-29.8%: max response [1]

CCCCN(CCCC)CCCCCCN(CCCC)CCCC
-14.8%: max response [16]
inactive: outcome [15] | Potency [2] | Potency [17] | Potency [3] | activity change % (negative = inhibition) [6] 10% | activation [7] -4.69% | activation [8] 1.73% | max response [9] -0.567% | Potency [10] | max response [18] -9.43% | max response [11] -21.9% | max response [13] 4.27% | outcome [14]
6.65%: max response [1]

Cc1nn(C)c(Oc2ccccc2)c1/C=N/OCc1ccc(C(=O)OC(C)(C)C)cc1
inactive: activation [20] -3.9% | Potency [17] | Potency [3] | activity change % (negative = inhibition) [6] -18.8% | activation [7] 9.47% | max response [9] 2.08% | Potency [10] | Potency [12] | outcome [14]
-10.3%: max response [16]

CC(=O)CC(=O)Nc1ccc(C)cc1C
inactive: activation [20] 7.78% | outcome [15] | Potency [2] | Potency [3] | activation [7] -5.45% | activation [19] 0.179% | activation [8] 0.555% | max response [9] -1.32% | Potency [10] | max response [18] -2.61% | max response [11] -7.21% | Potency [12] | max response [13] -1.86% | outcome [14]

C=C(C)C(=O)OCCCCCCCCCCCC
-11.6%: max response [16]
-35.9%: max response [1]
inactive: activation [20] -1.63% | outcome [15] | Potency [2] | Potency [17] | Potency [3] | activity change % (negative = inhibition) [6] 0.53% | activation [7] 1.89% | activation [19] -0.811% | activation [8] 1.15% | max response [9] -1.38% | max response [18] 11.2% | max response [11] -6.64% | Potency [12] | max response [13] 1.96% | outcome [14]
-6.86%: max response [4]
